Screening data from PubChem.
CSC inhib – cancer stem cell viability inhibitors, primary screen, luminescence | cancer stem cell-like cells viability | inhibition, % at 7.5 µM | 1.1% of 300,000 active; in the data active = inhibition above about 75%; inconclusive = no clear call, values can overlap the other calls; tested in HMLE shEcad cells
aSyn 5UTR inh – MLPCN primary screen, SNCA 5' untranslated region; alpha-synuclein 5'UTR reporter, inhibitor activity; inhibition, % (tested at 7.5 µM); 0.82% of 300,000 active; in the data active = inhibition above about 60%; inconclusive = no clear call, values can overlap the other calls;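 also: H4 neuroglioblastoma cells stably carrying SNCA 5'UTR luciferase fusion; 0% = DMSO wells and 100% = positive control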
Bfl-1 A1 inh – caspase 3/7 activation in MEF A1-2A-BIM cells, primary screen, A1 inhibitor project, cell-based, luminescence, HTS; Caspase-Glo 3/7 luminescence, 3 h; percent of clofoctol response, vehicle zero; caspase activation, % (concentration not given with the values); 0.066% of 330,000 active; AID 2462, 2010;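 active = over half of replicate activation scores above 10%, or exactly half above 10 with the replicate mean above 10; inconclusive = replicate mean below 10 yet half the replicates above 10; inactive = over half of replicates below 10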
Mdm2-MdmX inh – inhibitors of human Mdm2-MdmX association, primary screen, cell-based, luminescence, split luciferase, SaOS-2, uHTS; SaOS-2 split-luciferase Mdm2/MdmX complementation; inhibition, % at 8 µM; Protein Mdm4 (Homo sapiens) + E3 ubiquitin-protein ligase Mdm2 (Homo sapiens), …; 3% of 330,000 active;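 active = inhibition of at least 50% at 8 µM in the primary screen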
Target sequence (O15151 whole entry, looked up): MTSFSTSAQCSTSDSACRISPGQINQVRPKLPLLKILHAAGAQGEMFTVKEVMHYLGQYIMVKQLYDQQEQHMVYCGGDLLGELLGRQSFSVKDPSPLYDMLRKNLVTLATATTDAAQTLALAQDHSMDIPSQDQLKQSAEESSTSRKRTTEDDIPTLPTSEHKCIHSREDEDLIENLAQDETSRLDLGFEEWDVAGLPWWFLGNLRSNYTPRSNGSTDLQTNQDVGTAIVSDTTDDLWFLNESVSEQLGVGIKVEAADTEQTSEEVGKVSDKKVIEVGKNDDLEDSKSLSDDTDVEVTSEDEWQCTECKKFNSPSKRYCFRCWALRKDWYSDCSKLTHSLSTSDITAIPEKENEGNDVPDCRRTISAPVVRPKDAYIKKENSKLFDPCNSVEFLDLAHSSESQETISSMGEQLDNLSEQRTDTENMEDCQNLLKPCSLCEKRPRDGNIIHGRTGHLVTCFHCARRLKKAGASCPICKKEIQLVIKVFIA
Target sequence (Q00987 whole entry, looked up): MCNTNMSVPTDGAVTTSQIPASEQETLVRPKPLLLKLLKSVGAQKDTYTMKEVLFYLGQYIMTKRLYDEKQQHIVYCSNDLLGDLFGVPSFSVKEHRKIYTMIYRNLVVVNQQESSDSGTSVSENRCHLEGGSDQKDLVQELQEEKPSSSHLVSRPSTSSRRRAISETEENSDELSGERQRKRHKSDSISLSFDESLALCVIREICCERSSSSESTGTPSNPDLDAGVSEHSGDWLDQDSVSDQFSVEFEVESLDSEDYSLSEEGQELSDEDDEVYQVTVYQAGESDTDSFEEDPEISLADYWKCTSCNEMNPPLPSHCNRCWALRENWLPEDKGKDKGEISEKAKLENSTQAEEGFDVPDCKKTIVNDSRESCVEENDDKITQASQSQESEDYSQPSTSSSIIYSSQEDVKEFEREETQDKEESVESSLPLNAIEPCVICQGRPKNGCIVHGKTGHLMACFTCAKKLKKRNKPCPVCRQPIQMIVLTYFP
Beta apoptosis – inhibitors of cytokine-induced beta cell apoptosis, primary screen, luminescence. INS-1E cytokine-induced death, ATP luminescence, 48 h; percent of positive-control rescue, neutral wells zero. protection from apoptosis, % (test concentration not listed). 0.8% of 300,000 active;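 active = Every replicate reaches about 75%, or at least half do and their mean reaches it too, limit read from the data; inconclusive = At least half of replicates reach the limit but their mean does not; inactive = Under half of replicates reach the limit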;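 also: 0% = cytokine-treated negative control wells and 100% = positive control rescue; higher means more ATP so stronger rescue from cytokine killing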
Mdm2 MdmX conf – Mdm2-MdmX complex disruptors, retested hits, confirmation, luminescence, single concentration; shares compounds with Mdm2-MdmX inh; Mdm2-MdmX binding, luminescent assay; inhibition, % at 8 µM; 55% of 10,000 active; AID 489028, 2010; in the data active = inhibition above about 40%
FLuc counter – full-length luciferase signal inhibition, confirmation, counter-screen for Mdm2/MdmX interaction inhibitor project, cell-based, single concentration, SaOS-2; SaOS-2 full-length luciferase counterscreen, luminescence; 77% of 6,200 active; inhibition, % at 8 µM; shares compounds with Mdm2-MdmX inh;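 active = mean inhibition at 8 µM reaching about 37%, which flags the compound as non-specific, limit read from the data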;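 also: p53-null SaOS-2 cells with luciferase driven by a doxycycline-inducible promoter; compound on cells about two nights before reading with doxycycline added after day one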
Starred values were filed as active, the others as inactive; ? = inconclusive; . = no result shown. An excerpt weighted towards active compounds, which were near 4.1% of everything screened.

SMILES | CSC inhib | aSyn 5UTR inh | Bfl-1 A1 inh | Mdm2-MdmX inh | Beta apoptosis | Mdm2 MdmX conf | others
COc1ccc2oc(/C=C/N(C)C)c(C(=O)c3ccc(Cl)cc3)c2c1 | 39.6 | -3.4 | 0.6 | 78.6* | -3.9 | 25.6
O=C(Nc1ncc([N+](=O)[O-])s1)c1ccc2c(c1)OCO2 | 49.9 | 102.6* | -6.8 | 74.9* | 60.3 | 68.8* | FLuc counter=64.1*
O=C(COc1cccc(C(F)(F)F)c1)NNC(=O)Cn1c(=O)cnc2ccccc21 | -13.7 | 5.2 | -0.2 | 20.1 | -3.9 | .
CCN1C(=NCCc2ccc([N+](=O)[O-])cc2)N[C@@H](c2ccccc2)[C@H](C(=O)OC)[C@H]1C | -4.2 | . | -2.3 | 16.4 | 2.9 | .
Cn1c(CC(=O)Nc2ccccc2)cc2ccccc21 | -3.6 | 10.0 | 1.2 | -16.2 | -6.2 | .
CCN(C(=O)COC(=O)c1c(C)nn(-c2ccccc2)c1C)C1CCS(=O)(=O)C1 (centres undefined) | 1.8 | -53.0 | -5.5 | 11.9 | 1.9 | .
COc1cc(Cl)nn(-c2ccccc2)c1=O | 4.4 | 1.1 | 0.1 | -6.5 | 0.5 | .
O=C(CCNC(=O)N1CCn2c1nc1ccccc12)NCc1ccccc1 | -9.1 | 8.7 | 3.0 | -1.5 | -3.9 | .
O=C1NC(Cc2ccccc2)c2nc3cc(Cl)ccc3c(=O)n2-c2ccccc21 (centres undefined) | . | . | -1.2 | 27.6 | -2.6 | .
N#CCCN(C(=O)COC(=O)CCN=C1NS(=O)(=O)c2ccccc21)c1ccc(F)cc1 | -6.8 | 10.1 | -0.3 | 24.1 | -4.2 | .
CCOC(=O)c1c(C)oc2c(F)c(F)c(F)c(F)c2c1=O | 90.0* | -85.3 | 0.3 | 100.6* | . | 36.2
C/C(=N\NC(=O)c1ccc(NS(=O)(=O)c2cccs2)cc1)c1ccccn1 | 63.8 | 71.5* | -0.1 | 58.1* | 85.9* | -5.9
CCOC(=O)C1=CN(Cc2ccco2)S(=O)(=O)NC1c1ccc(F)c(Cl)c1 (centres undefined) | . | . | . | 32.5 | . | .
Cc1cc(C(=O)COc2cc(F)ccc2[N+](=O)[O-])c(C)n1CC1CCCO1 (centres undefined) | -18.8 | . | -0.5 | 8.8 | 1.0 | .
CN(C)CCN(C(=O)/C=C/c1cccs1)c1nc2ccc(F)cc2s1 | 5.7 | -41.6 | -0.5 | 58.6* | -1.7 | 42.8* | FLuc counter=56.1*
O=C(Nc1ccc([N+](=O)[O-])cc1)C(Cc1ccccc1)N1C(=O)c2cccc3cccc(c23)C1=O (centres undefined) | 25.9 | ? | 5.5* | 62.9* | . | 35.0
FC(F)(F)c1cccc(NC(=S)NNC(=S)Nc2ccc(Cl)cc2)c1 | 132.2* | 2.3 | -0.8 | 79.8* | 42.3 | 25.9
CC(C)(C)c1ccc(C(=O)N/N=C/c2ccccn2)cc1 | 25.6 | -49.7 | -0.9 | 37.4 | 10.3 | .
COc1cc(NC(=O)c2ccc(C)cc2)ccc1NC(=O)c1cc2ccccc2o1 | 0.6 | -7.1 | -0.3 | 56.6* | 2.9 | 23.2 | FLuc counter=90.5*
COc1ccc(-c2csc(NC(=S)NC(=O)/C=C/c3ccco3)n2)cc1Br | 78.9* | 90.7* | 1.8 | 85.0* | 7.6 | 65.2* | FLuc counter=59.1*
Cc1cc(OCC(=O)NNC(=S)NC(=O)c2ccc(Br)o2)ccc1Cl | -1.5 | . | 0.6 | 47.6 | 5.8 | .
Cn1nc(C(F)(F)F)c(/C=N/OC(=O)c2ccccc2)c1Sc1ccc(Cl)cc1 | -6.6 | 36.9 | -0.2 | 51.0* | 7.2 | 6.5
COCC(=O)O[C@]1(CCN(C)CCCc2nc3ccccc3[nH]2)CCc2cc(F)ccc2[C@@H]1C(C)C | 19.8 | 20.5 | 0.4 | 93.0* | 31.1 | 53.2* | FLuc counter=36.4*
Cc1cccc(C(=O)NC2CCN(C(=O)NCc3ccccc3)CC2)c1 | 1.1 | 1.2 | 0.2 | -8.3 | 0.5 | .
COc1ccc(/C=N/n2cnc3c([nH]c4ccc(Br)cc43)c2=O)cc1CN1CCOCC1 | 22.7 | -37.1 | 0.5 | 57.3* | 9.6 | 25.8
SMILES | CSC inhib | aSyn 5UTR inh | Bfl-1 A1 inh | Mdm2-MdmX inh | Beta apoptosis | Mdm2 MdmX conf | others
COC(=O)c1cc(=O)n(Cc2ccc3c(c2)OCO3)c(=Nc2ccc(F)c(Cl)c2)s1 | 54.2 | -65.6 | 0.2 | 61.8* | 23.0 | 38.9 | FLuc counter=102.5*
CN(C)S(=O)(=O)c1ccc(/C(O)=C2/C(=O)C(=O)N(CCCN3CCOCC3)C2c2ccncc2)cc1 (centres undefined) | -2.9 | -2.5 | 2.3 | -4.9 | -3.1 | .
COc1cc(/C=C(\C#N)c2nc3ccccc3[nH]2)ccc1OC(=O)c1ccco1 | 16.8 | -174.2 | -9.2 | -23.7 | -4.6 | .
Cn1c(=N)n(CC(=O)O)c2ccccc21 | -10.0 | -9.5 | 0.8 | 11.1 | . | .
COc1cc(O)cc2cc3c(c(O)c12)C(=O)CC(C)(O)O3 (centres undefined) | -1.1 | . | 0.2 | 56.9* | . | 52.5* | FLuc counter=60.3*
O=c1c2sc3nc(N4CCOCC4)c4c(c3c2nnn1Cc1ccccc1)CCCC4 | -8.4 | 18.0 | 1.1 | 29.2 | -0.2 | .
CC(C)c1ccc(/C=C2\SC(=O)N(CC(=O)NC3C=CS(=O)(=O)C3)C2=O)cc1 (centres undefined) | -5.1 | -69.0 | 0.2 | 76.6* | 7.6 | 40.4* | FLuc counter=40.4*
Cc1ccc(N(C)C(=O)CN(C)S(=O)(=O)c2ccc3c(c2)n(C)c(=O)c(=O)n3C)cc1 | 8.4 | 8.2 | 0.6 | -2.5 | -3.9 | .
O=C(O)c1ccc(NS(=O)(=O)c2cccc(C(=O)Nc3cccc(C(=O)O)c3)c2)cc1 | -0.3 | -11.2 | -1.5 | 13.0 | -10.9 | .
Nc1nc(SCc2ccccc2Cl)nc2nc3c(cc12)CCCC3 | 0.8 | -8.8 | -0.3 | 13.6 | 5.4 | .
CC(=O)c1ccc(Sc2nnnn2-c2ccccc2)c([N+](=O)[O-])c1 | 39.0 | -7.7 | 0.1 | 84.9* | -7.9 | 58.2* | FLuc counter=30.1
Cc1cccc(-n2cnc3c(c2=O)c2nc4ccccc4nc2n3Cc2ccco2)c1 | 41.1 | 14.1 | -0.1 | 54.3* | 7.9 | 25.6
COc1ccc(CNC(=O)Cn2c(=O)n(CCC(=O)N3CCCCC3)c(=O)c3sccc32)cc1 | -14.5 | -0.4 | 0.0 | 8.5 | 1.3 | .
CCN(CC)CCOc1ccc2c(c1)C(=NO)c1cc(OCCN(CC)CC)ccc1-2 | 68.7 | 8.1 | 0.6 | 95.8* | ? | 90.5* | FLuc counter=43.9*
CC1CC(C)CN(CCCNC(=O)Cn2cccc2C(=O)c2ccccc2)C1 (centres undefined) | 31.4 | 11.4 | -1.3 | 13.0 | 0.7 | .
Cn1ncc2c(O/N=C(\N)c3ccc(C(C)(C)C)cc3)ncnc21 | 108.0* | 104.1* | 1.2 | 99.3* | 109.7* | 100.1* | FLuc counter=52.1*
Cc1ccccc1NCCC(=O)Nc1ccc(Cl)cc1 | 16.5 | -22.9 | 0.0 | 21.7 | -1.3 | .
